# Laboratory results published in the supplement of paper PMC8728848.
# This is one part of a sample in which the strongest signals are shown more often than they occur.
# Legend:
# Experiment in all cases: glycan array binding signal (z-score within array); higher = stronger binding
# Conditions in all cases: glycan notation: IUPAC condensed, linker removed
# [1] = target: Fuc(a1-2)Gal(b1-3)GlcNAc(b1-3)[Fuc(a1-2)Gal(b1-3)GlcNAc(b1-6)]GalNAc
# In short: (§1)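 Glycan array binding is given as a within-array Z-score, which can be read as non-binding when negative. The arrays, 3228 of them, came from the Consortium for Functional Glycomics database and were retained only where the protein sequence was available. Z-scores were averaged across arrays of the same protein sequence at different concentrations or buffers and across linkers.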
# [2] = target: Fuc(a1-2)Gal(b1-4)[Fuc(a1-3)]GlcNAc(b1-3)Gal(b1-4)[Fuc(a1-3)]GlcNAc
# In short: as §1
# [3] = target: Fuc(a1-2)[Gal(a1-3)]Gal(b1-3)GlcNAc
# In short: as §1
# [4] = target: Fuc(a1-2)[Gal(a1-3)]Gal(b1-4)GlcNAc(b1-3)GalNAc
# In short: as §1
# [5] = target: Gal(a1-3)Gal(b1-4)Glc
# In short: as §1
# [6] = target: Gal(a1-3)Gal(b1-4)GlcNAc(b1-2)Man(a1-3)[Gal(a1-3)Gal(b1-4)GlcNAc(b1-2)Man(a1-6)]Man(b1-4)GlcNAc(b1-4)GlcNAc
# In short: as §1
# [7] = target: Gal(a1-4)Gal(b1-3)GlcNAc(b1-2)Man(a1-3)[Gal(a1-4)Gal(b1-3)GlcNAc(b1-2)Man(a1-6)]Man(b1-4)GlcNAc(b1-4)GlcNAc
# In short: as §1
# [8] = target: Gal(b1-2)Gal
# In short: as §1
# [9] = target: Gal(b1-3)GalNAc(a1-3)[Fuc(a1-2)]Gal(b1-4)Glc
# In short: as §1
# [10] = target: Gal(b1-3)GalNAc(b1-3)Gal(a1-4)Gal(b1-4)Glc
# In short: as §1
# [11] = target: Gal(b1-3)GalNAc(b1-4)Gal(b1-4)Glc
# In short: as §1
# [12] = target: Gal(b1-3)GlcNAc(b1-3)Gal(b1-3)GlcNAc
# In short: as §1
# [13] = target: Gal(b1-3)GlcNAc6S
# In short: as §1
# [14] = target: Gal(b1-3)[Fuc(a1-4)]GlcNAc(b1-2)Man(a1-3)[Gal(b1-3)[Fuc(a1-4)]GlcNAc(b1-2)Man(a1-6)]Man(b1-4)GlcNAc(b1-4)[Fuc(a1-6)]GlcNAc
# In short: as §1
# [15] = target: Gal(b1-4)GlcNAc(b1-2)Man(a1-6)[GlcNAc(b1-2)Man(a1-3)]Man(b1-4)GlcNAc(b1-4)GlcNAc
# In short: as §1
# [16] = target: Gal(b1-4)GlcNAc(b1-2)[Gal(b1-4)GlcNAc(b1-4)]Man(a1-3)[GlcNAc(b1-4)][Gal(b1-4)GlcNAc(b1-2)Man(a1-6)]Man(b1-4)GlcNAc(b1-4)GlcNAc
# In short: as §1
# [17] = target: Gal(b1-4)GlcNAc(b1-3)Gal(b1-4)GlcNAc(b1-2)Man(a1-3)[Gal(b1-4)GlcNAc(b1-3)Gal(b1-4)GlcNAc(b1-2)Man(a1-6)]Man(b1-4)GlcNAc(b1-4)GlcNAc
# In short: as §1
# [18] = target: Gal(b1-4)GlcNAc(b1-3)Gal(b1-4)GlcNAc(b1-3)Gal(b1-4)GlcNAc(b1-2)Man(a1-3)[Gal(b1-4)GlcNAc(b1-3)Gal(b1-4)GlcNAc(b1-3)Gal(b1-4)GlcNAc(b1-2)Man(a1-6)]Man(b1-4)GlcNAc(b1-4)[Fuc(a1-6)]GlcNAc
# In short: as §1
# [19] = target: Gal(b1-4)GlcNAc(b1-3)Gal(b1-4)GlcNAc(b1-3)Gal(b1-4)GlcNAc(b1-3)Gal(b1-4)GlcNAc(b1-2)Man(a1-3)[Gal(b1-4)GlcNAc(b1-3)Gal(b1-4)GlcNAc(b1-3)Gal(b1-4)GlcNAc(b1-3)Gal(b1-4)GlcNAc(b1-2)Man(a1-6)]Man(b1-4)GlcNAc(b1-4)GlcNAc
# In short: as §1
# [20] = target: Gal(b1-4)GlcNAc(b1-3)Gal(b1-4)GlcNAc(b1-3)Gal(b1-4)GlcNAc(b1-3)Gal(b1-4)GlcNAc(b1-2)Man(a1-3)[Gal(b1-4)GlcNAc(b1-3)Gal(b1-4)GlcNAc(b1-3)Gal(b1-4)GlcNAc(b1-3)Gal(b1-4)GlcNAc(b1-2)Man(a1-6)]Man(b1-4)GlcNAc(b1-4)[Fuc(a1-6)]GlcNAc
# In short: as §1
# [21] = target: Gal(b1-4)GlcNAc(b1-3)Gal(b1-4)GlcNAc(b1-3)Gal(b1-4)GlcNAc(b1-3)Gal(b1-4)GlcNAc(b1-2)[Gal(b1-4)GlcNAc(b1-3)Gal(b1-4)GlcNAc(b1-3)Gal(b1-4)GlcNAc(b1-3)Gal(b1-4)GlcNAc(b1-6)]Man(a1-6)[Gal(b1-4)GlcNAc(b1-3)Gal(b1-4)GlcNAc(b1-3)Gal(b1-4)GlcNAc(b1-3)Gal(b1-4)GlcNAc(b1-2)Man(a1-3)]Man(b1-4)GlcNAc(b1-4)[Fuc(a1-6)]GlcNAc
# In short: as §1
# [22] = target: Gal(b1-4)GlcNAc(b1-3)Gal(b1-4)GlcNAc(b1-3)Gal(b1-4)GlcNAc(b1-3)Gal(b1-4)GlcNAc(b1-3)Gal(b1-4)GlcNAc(b1-2)Man(a1-3)[Gal(b1-4)GlcNAc(b1-3)Gal(b1-4)GlcNAc(b1-3)Gal(b1-4)GlcNAc(b1-3)Gal(b1-4)GlcNAc(b1-3)Gal(b1-4)GlcNAc(b1-2)Man(a1-6)]Man(b1-4)GlcNAc(b1-4)GlcNAc
# In short: as §1
# [23] = target: Gal(b1-4)GlcNAc(b1-3)Gal(b1-4)GlcNAc(b1-3)Gal(b1-4)GlcNAc(b1-3)Gal(b1-4)GlcNAc(b1-3)Gal(b1-4)GlcNAc(b1-2)Man(a1-3)[Gal(b1-4)GlcNAc(b1-3)Gal(b1-4)GlcNAc(b1-3)Gal(b1-4)GlcNAc(b1-3)Gal(b1-4)GlcNAc(b1-3)Gal(b1-4)GlcNAc(b1-2)Man(a1-6)]Man(b1-4)GlcNAc(b1-4)[Fuc(a1-6)]GlcNAc
# In short: as §1
# [24] = target: Gal(b1-4)GlcNAc(b1-3)Gal(b1-4)GlcNAc(b1-3)Gal(b1-4)GlcNAc(b1-3)Gal(b1-4)GlcNAc(b1-3)Gal(b1-4)GlcNAc(b1-2)[Gal(b1-4)GlcNAc(b1-3)Gal(b1-4)GlcNAc(b1-3)Gal(b1-4)GlcNAc(b1-3)Gal(b1-4)GlcNAc(b1-3)Gal(b1-4)GlcNAc(b1-6)]Man(a1-6)[Gal(b1-4)GlcNAc(b1-3)Gal(b1-4)GlcNAc(b1-3)Gal(b1-4)GlcNAc(b1-3)Gal(b1-4)GlcNAc(b1-3)Gal(b1-4)GlcNAc(b1-2)Man(a1-3)]Man(b1-4)GlcNAc(b1-4)[Fuc(a1-6)]GlcNAc
# In short: as §1
# [25] = target: Gal(b1-4)GlcNAc(b1-3)Gal(b1-4)GlcNAc(b1-3)Gal(b1-4)GlcNAc(b1-3)Gal(b1-4)GlcNAc(b1-3)Gal(b1-4)GlcNAc(b1-3)Gal(b1-4)GlcNAc(b1-2)Man(a1-3)[Gal(b1-4)GlcNAc(b1-3)Gal(b1-4)GlcNAc(b1-3)Gal(b1-4)GlcNAc(b1-3)Gal(b1-4)GlcNAc(b1-3)Gal(b1-4)GlcNAc(b1-3)Gal(b1-4)GlcNAc(b1-2)Man(a1-6)]Man(b1-4)GlcNAc(b1-4)GlcNAc
# In short: as §1
# [26] = target: Gal3S(b1-4)[Fuc(a1-3)]Glc6S
# In short: as §1
# [27] = target: Gal4S6S(b1-4)GlcNAc
# In short: as §1
# [28] = target: Gal6S(b1-3)GlcNAc
# In short: as §1
# [29] = target: GalNAc(b1-3)Gal(a1-6)Gal(b1-4)Glc
# In short: as §1
# [30] = target: GalNAc(b1-3)GlcNAc
# In short: as §1
# [31] = target: GalNAc3S(b1-4)GlcNAc3S
# In short: as §1
# [32] = target: GlcA(b1-6)Gal
# In short: as §1
# [33] = target: GlcNAc(a1-4)Gal(b1-4)GlcNAc(b1-3)Gal(b1-4)GlcNAc(b1-3)Gal(b1-4)GlcNAc
# In short: as §1
# [34] = target: GlcNAc(b1-6)Gal(b1-4)GlcNAc
# In short: as §1
# [35] = target: GlcNAc(b1-6)GalNAc
# In short: as §1
# [36] = target: Kdn(a2-3)Gal(b1-3)GlcNAc
# In short: as §1
# [37] = target: Kdn(a2-3)Gal(b1-4)GlcNAc
# In short: as §1
# [38] = target: Man(a1-2)Man(a1-3)[Man(a1-2)Man(a1-6)]Man
# In short: as §1
# [39] = target: Neu5Ac(a2-3)Gal(b1-4)GlcNAc(b1-3)Gal(b1-4)GlcNAc(b1-3)GalNAc
# In short: as §1
# [40] = target: Neu5Ac(a2-3)Gal(b1-4)[Fuc(a1-3)]GlcNAc(b1-3)Gal
# In short: as §1
# [41] = target: Neu5Ac(a2-3)Gal(b1-4)[Fuc(a1-3)]GlcNAc(b1-3)Gal(b1-4)GlcNAc
# In short: as §1
# [42] = target: Neu5Ac(a2-3)Gal(b1-4)[Fuc(a1-3)]GlcNAc(b1-6)[Gal(b1-3)]GalNAc
# In short: as §1
# [43] = target: Neu5Ac(a2-3)[GalNAc(b1-4)]Gal(b1-4)Glc
# In short: as §1
# [44] = target: Neu5Ac(a2-6)Gal(b1-3)GlcNAc(b1-3)[Gal(b1-4)GlcNAc(b1-6)]Gal(b1-4)Glc
# In short: as §1
# [45] = target: Neu5Ac(a2-6)Gal(b1-4)GlcNAc(b1-2)Man(a1-3)[Man(a1-6)]Man(b1-4)GlcNAc(b1-4)GlcNAc
# In short: as §1
# [46] = target: Neu5Ac(a2-6)Gal(b1-4)GlcNAc(b1-3)[Neu5Ac(a2-6)Gal(b1-4)GlcNAc(b1-6)]GalNAc
# In short: as §1
# [47] = target: Neu5Ac(a2-6)Gal(b1-4)GlcNAc(b1-6)[Gal(b1-3)GlcNAc(b1-3)]Gal(b1-4)Glc
# In short: as §1
# [48] = target: Neu5Ac(a2-6)GalNAc(b1-4)GlcNAc
# In short: as §1
# [49] = target: Neu5Gc(a2-6)GalNAc
# In short: as §1
binder,measurement,setting,value
"Epa9 (Candida glabrata), CAGL0A01386g (protein) MGSSHHHHHHSSGLVPRGSHMDITPFAHYPRPEGCSSPPNAVSVGLHMDLYNYPYLYVKNPRTGFTNDTDSDADGETDGDSAGGIEGRAGQCWNPEYQDPNFPRYGYKKYGSFGSSDHVNGKISWDHNEFKEGCKPIMARLPTAYNYPAKITFSNFTMVLSGYFKPKSTGLYKFEIHADDFILFNFGSKNAFECCNREESIDNFGPYVAYAMWPNEADQELEVYLFEDSYYPIRLFYNNRDYHSKFMVGFYPPNTEEITYDFDGYLYMLDDTGNECKDSIRYKTVCDD",glycan array binding signal (z-score),[1],-0.296
same,glycan array binding signal (z-score),[2],-0.521
same,glycan array binding signal (z-score),[3],-0.32
same,glycan array binding signal (z-score),[4],-0.304
same,glycan array binding signal (z-score),[5],0.746
same,glycan array binding signal (z-score),[6],4.07
same,glycan array binding signal (z-score),[7],4.05
same,glycan array binding signal (z-score),[8],0.38
same,glycan array binding signal (z-score),[9],1.58
same,glycan array binding signal (z-score),[10],1.98
same,glycan array binding signal (z-score),[11],4.13
same,glycan array binding signal (z-score),[12],-0.11
same,glycan array binding signal (z-score),[13],-0.028
same,glycan array binding signal (z-score),[14],-0.377
same,glycan array binding signal (z-score),[15],0.1
same,glycan array binding signal (z-score),[16],1.34
same,glycan array binding signal (z-score),[17],1.3
same,glycan array binding signal (z-score),[18],3.45
same,glycan array binding signal (z-score),[19],4.82
same,glycan array binding signal (z-score),[20],4.74
same,glycan array binding signal (z-score),[21],5.31
same,glycan array binding signal (z-score),[22],5.73
same,glycan array binding signal (z-score),[23],5.38
same,glycan array binding signal (z-score),[24],6.29
same,glycan array binding signal (z-score),[25],4.6
same,glycan array binding signal (z-score),[26],-0.318
same,glycan array binding signal (z-score),[27],-0.491
same,glycan array binding signal (z-score),[28],-0.361
same,glycan array binding signal (z-score),[29],-0.468
same,glycan array binding signal (z-score),[30],-0.486
same,glycan array binding signal (z-score),[31],-0.441
same,glycan array binding signal (z-score),[32],-0.198
same,glycan array binding signal (z-score),[33],-0.462
same,glycan array binding signal (z-score),[34],0.361
same,glycan array binding signal (z-score),[35],-0.467
same,glycan array binding signal (z-score),[36],-0.454
same,glycan array binding signal (z-score),[37],-0.394
same,glycan array binding signal (z-score),[38],-0.635
same,glycan array binding signal (z-score),[39],-0.387
same,glycan array binding signal (z-score),[40],-0.474
same,glycan array binding signal (z-score),[41],-0.253
same,glycan array binding signal (z-score),[42],-0.217
same,glycan array binding signal (z-score),[43],-0.447
same,glycan array binding signal (z-score),[44],0.392
same,glycan array binding signal (z-score),[45],-0.06
same,glycan array binding signal (z-score),[46],-0.357
same,glycan array binding signal (z-score),[47],-0.304
same,glycan array binding signal (z-score),[48],-0.519
same,glycan array binding signal (z-score),[49],-0.467
